Screening results from PubChem BioAssay.
TsaE inh = qHTS Assay for Inhibitors of YjeE; tRNA threonylcarbamoyladenosine biosynthesis protein TsaE (Escherichia coli (strain …; 71,000 tested, 0.05% active; Potency, µM; purified YjeE enzyme, qHTS inhibition assay
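Purified YjeE (10 uM) with BODIPY Texas Red-labeled ADP probe (2 uM); compounds pin-transferred, 15 min at room temperature. Binding inhibition read as decreased fluorescence polarization; ADP titration as control.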
ERK AVP block = qHTS Assay for Inhibitors of the ERK Signaling Pathway using a Homogeneous Screening Assay. HEK293-V1b, vasopressin-stimulated pERK AlphaScreen. Potency, µM (doses to about 57.5 µM), inactives show top-dose activity, negative = inhibition, actives largely listed as inhibitors. 72,000 tested, 0.99% active; note: potency is the fitted concentration of half-maximal effect; % is set by controls: 0 for no effect and ±100 for the full control effect; nearly all actives have a fitted effect of over 55% in size
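HEK293 cells stably expressing V1b receptor, preincubated 30 min at 37 °C with compound, then stimulated 5 min with 25 nM vasopressin. Phospho-ERK by AlphaScreen SureFire after 5 h RT; normalized to DMSO and vasopressin; AC50 by Hill fit.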
Pol III holo inh = qHTS Assay for Inhibitors of DNA Polymerase III Holoenzyme System. 71,000 tested, 0.25% active. Potency, µM (doses to about 57.1 µM), inactives show at the highest dose activity change, negative = inhibition. reconstituted DNA polymerase III holoenzyme replication, biochemical; note: potency is the fitted concentration of half-maximal effect; % is set by controls: 0 for no effect and ±100 for the full control effect
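Reconstituted *E. coli* holoenzyme (0.35 nM Pol III, 1 nM beta, 154 nM SSB, 2 nM primase) was preincubated with compound for 15 min at RT. Synthesis on 1.4 nM ssM13Gori ran 35 min, then was stopped with PicoGreen/EDTA and read as dsDNA fluorescence.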
Hsp90 Hop PPI = qHTS Assay for Disrupters of an Hsp90 Co-Chaperone Interaction | AlphaScreen TPR2A-His6 binding biotin-Hsp90 C-terminal peptide | Potency, µM (top dose mostly 57 µM), for the others: at the top dose activity change, negative = inhibition | 71,000 tested, 0.44% active | AID 595, 2007; active = well fitted curve in either direction with a large enough effect; inconclusive = small, poorly fitted or top-dose-only effect, or another doubt; note: potency is the fitted concentration of half-maximal effect; % is set by controls: 0 for no effect and ±100 for the full control effect
ALOX15 inhib = qHTS Assay for Inhibitors of 15-hLO (15-human lipoxygenase); Polyunsaturated fatty acid lipoxygenase ALOX15 (Homo sapiens), P16050; purified 15hLO-1, xylenol orange hydroperoxide absorbance; Potency, µM (doses to about 57.1 µM), for inactives: top-dose activity change, negative = inhibition, usual class: inhibitors; 74,000 tested, 1.4% active; AID 887, 2007; note: potency is the fitted concentration of half-maximal effect; % is set by controls: 0 for no effect and ±100 for the full control effect; nearly all actives have a fitted effect of over 55% in size
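Purified human 15hLO-1 (40 nM final) in 25 mM Hepes pH 7.5, 0.01% Triton X-100 was preincubated with compound 15 min at room temperature, then reacted 6 min with 50 uM arachidonic acid; hydroperoxide detected by Fe-XO, 573/405 nm absorbance ratio.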
Tau filament bind = qHTS Assay for Tau Filament Binding; Microtubule-associated protein tau (Homo sapiens), P10636; recombinant tau filaments, thioflavin S fluorescence, 15 h; filaments grown with octadecylsulfate alongside compound; Potency, µM (doses to about 57.1 µM), for the others: top-dose activity change, negative = inhibition; 71,000 tested, 2% active; AID 596, 2007;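 note: potency is the fitted concentration of half-maximal effect; % is set by controls: 0 for no effect and ±100 for the full control effect; actives lower thioflavin S fluorescence by blocking filaments or displacing dye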
Target sequence (P10636 whole entry, looked up): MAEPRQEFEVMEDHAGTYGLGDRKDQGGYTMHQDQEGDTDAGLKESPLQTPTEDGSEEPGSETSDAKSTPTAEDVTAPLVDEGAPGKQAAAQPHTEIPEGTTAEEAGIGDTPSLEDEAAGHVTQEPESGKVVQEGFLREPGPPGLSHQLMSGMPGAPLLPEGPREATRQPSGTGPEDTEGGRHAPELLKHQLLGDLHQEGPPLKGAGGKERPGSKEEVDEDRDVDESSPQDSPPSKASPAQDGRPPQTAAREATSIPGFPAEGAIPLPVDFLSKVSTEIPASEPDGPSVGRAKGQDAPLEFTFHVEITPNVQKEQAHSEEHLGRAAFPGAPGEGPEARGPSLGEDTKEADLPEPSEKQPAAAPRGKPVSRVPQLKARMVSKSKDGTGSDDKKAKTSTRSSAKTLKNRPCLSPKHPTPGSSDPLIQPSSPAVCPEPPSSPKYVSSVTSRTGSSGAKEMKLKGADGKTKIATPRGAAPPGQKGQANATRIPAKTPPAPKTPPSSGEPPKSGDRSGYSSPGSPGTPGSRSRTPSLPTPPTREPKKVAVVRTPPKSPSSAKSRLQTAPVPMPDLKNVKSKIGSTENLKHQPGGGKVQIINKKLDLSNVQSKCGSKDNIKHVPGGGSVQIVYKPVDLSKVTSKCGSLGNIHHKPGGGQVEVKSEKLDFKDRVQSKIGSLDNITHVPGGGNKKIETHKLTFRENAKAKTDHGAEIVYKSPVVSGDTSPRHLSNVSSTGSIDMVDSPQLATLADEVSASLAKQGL
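Quantitative HTS: thioflavine S signal from ODS-induced tau filaments, excited at 450 nm, emission 510 nm. Conditions: 1 uM tau, 30 uM ODS, 15 h at 37 C, pH 7.4.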
The depositor's hits bear a star; i = inactive; ? = inconclusive; . = no result shown; ! = a repeat was not active; [ ] = another dose, or the depositor's remark. An excerpt weighted towards active compounds, which were near 4.2% of everything screened. Unless noted, calls come from the whole dose curve; as a rule, active = well fitted curve in the direction sought with a large enough effect; inconclusive = small, poorly fitted or top-dose-only effect, or another doubt; inactive = no such curve, though single readings can be large; an effect the other way counts as inactive or inconclusive.

SMILES	TsaE inh	ERK AVP block	Pol III holo inh	Hsp90 Hop PPI	ALOX15 inhib	Tau filament bind
N#Cc1cccc(-c2nccc(NCc3ccccc3)n2)c1	i	-5.1%	3.4%	9.4%	-15.7%	6.2%
CCOC(=O)c1c(NC(=O)CSc2n[nH]c(N)n2)sc(CC)c1C	i	12.0%	-6.6%	0.5%	-10.2%	18.5%
CCSc1nnc(-c2ccccc2N)c(=O)[nH]1	i	-15.7%	-3.3%	-3.7%	-9.0%	-14.0%
CC(=O)c1cccc(NC(=O)c2ccc(N(C)S(C)(=O)=O)cc2)c1	i	-28.9%	-3.2%	-15.3%	1.7%	-0.4%
C/C(Cl)=C/Cn1c(SC(C)C)nc2c1c(=O)[nH]c(=O)n2C	i	15.8µM*	-5.2%	0.6%	?	1.5%
CCOC(=O)C1CCCN(C(=O)c2cc3nc(-c4cccc(OC)c4)cc(C(F)(F)F)n3n2)C1 (stereo not drawn)	i	15.8µM*	-3.0%	?	-16.2%	-25.8%
O=c1c(CCc2ccccc2)nc2cncnc2n1-c1ccccc1	i	-14.5%	-5.6%	1.0%	-27.1%	-14.8%
COC(=O)[C@@]1(Cc2ccccc2)[C@H]2c3cc(C(=O)N(C)C)n(Cc4ccccn4)c3C[C@H]2CN1C(=O)c1ccccc1	i	-15.4%	12.8%	-6.5%	.	1.7%
CC(C)Oc1ccc(C2c3c(oc4ccccc4c3=O)C(=O)N2CCCN2CCOCC2)cc1 (stereo not drawn)	i	-12.9%	-1.4%	-6.0%	-8.5%	15.8µM*
CC(C)=CCCC(C)NC(=O)NC1CCCCC1 (stereo not drawn)	i	0.0%	2.1%	0.3%	20.9%	-0.7%
Cc1nc(N)sc1-c1csc(Nc2ccccc2)n1	i	-13.4%	-1.0%	?	?	20µM*
COc1ccc(-c2c(NC(C)=O)n(C)c3ccccc3c2=O)cc1	i	-7.7%	-8.3%	-7.5%	-7.8%	1.5%
OC1CCCN(Cc2ccc3c(c2)Cc2ccccc2-3)C1 (stereo not drawn)	i	2.3%	-3.1%	-3.7%	0.3%	48.1%
CCN1C(=S)SC(=O)C1=C1C=C(C)N(CCO)C(C)=C1	i	-26.9%	-0.1%	-19.3%	-24.2%	403.3%
Cc1ccc(-c2oc3ccccc3c(=O)c2O)cc1	i	-18.7%	-4.0%	1.0%	-22.5%	49.8%
CSc1ccc2c(c1)N(CC[C@H]1CCCCN1C)c1ccccc1S2	i	.	-2.9%[25.6 µM]	-9.8%[26 µM]	?	3.98µM*!
O=c1[nH]c2cc3c(cc2cc1CN(Cc1cccs1)Cc1nnnn1Cc1ccco1)OCCO3	i	25.7%	-8.2%	-11.1%	10µM*	99.4%
O=C(CSc1nnc(-c2ccco2)o1)NC(=O)Cc1ccccc1	i	-20.0%	-2.4%	0.3%	10.3%	9.3%
Cc1nc(C)c(-c2csc(Nc3cccnc3)n2)s1	i	-10.8%	-7.9%	-0.8%	0.0%	?
CCCCCCCC/C=C\CCCCCCCC(=O)NCc1ccc(O)c(OC)c1	i	13.4%	2.5%	-1.2%	2.6%[25.6 µM]	39.8µM*
Cc1ccc(/C=C/C2=Cc3c(sc(NC(=O)CSc4n[nH]c(N)n4)c3C#N)C(C)(C)C2)o1	?	-8.5%	-11.0%	-18.7%	12.6µM*	63.5%
Cn1cccc1Cc1nnc(SCC(=O)Nc2nc3ccccc3s2)n1CCc1ccccc1	i	10.0%	7.3%	-2.5%	-8.0%	122.9%
COc1ccc2ccccc2c1C1CC(=O)N2CN(Cc3ccco3)CSC2=C1C#N (stereo not drawn)	i	-15.3%	-7.3%	-5.3%[2.3 µM]	?	7.94µM*
CC(C)(C)NC[C@H](O)c1cc(O)cc(O)c1	i	-14.2%[25.7 µM]	-5.7%[25.6 µM]	-1.0%[26 µM]	4.9%[25.6 µM]	-2.8%[25.6 µM]
